In PMC7862700, “An all-to-all approach to the identification of sequence-specific readers for epigenetic DNA modifications on cytosine” one finds binding signal data, which are given here for one sequence.

Holding throughout (assay): DAPPL (digital affinity profiling via proximity ligation, sequencing); 10 mM Tris-HCl pH 7.5, 50 mM NaCl, 1 mM DTT, 4% glycerol, room temperature, 30 min; GST-TFs on glutathione beads, 16-mer random dsDNA library, 0.1% formaldehyde crosslink after washing; high values mean tight binding
In one experiment the target is T1, FLI1 (Homo sapiens, UniProt Q01543 1-452).
T1 sequence: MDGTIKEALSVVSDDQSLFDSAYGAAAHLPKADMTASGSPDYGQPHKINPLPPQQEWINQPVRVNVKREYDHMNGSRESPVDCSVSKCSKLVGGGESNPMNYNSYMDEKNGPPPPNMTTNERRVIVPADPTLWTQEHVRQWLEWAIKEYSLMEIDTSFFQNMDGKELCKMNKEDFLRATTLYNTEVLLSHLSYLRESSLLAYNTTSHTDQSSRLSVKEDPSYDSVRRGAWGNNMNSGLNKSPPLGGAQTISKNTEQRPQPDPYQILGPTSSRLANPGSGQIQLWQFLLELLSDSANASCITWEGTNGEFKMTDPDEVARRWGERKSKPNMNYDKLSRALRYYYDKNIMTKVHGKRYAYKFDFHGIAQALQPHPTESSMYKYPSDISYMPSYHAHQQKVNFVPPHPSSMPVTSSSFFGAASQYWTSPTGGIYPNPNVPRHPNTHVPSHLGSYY
To be noted: protein: recombinant; tags: N-terminal GST; dsDNA, one strand shown. In short, it runs like this:
(§1)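 In yeast, human transcription factors were expressed with a GST fusion, then pulled down on glutathione beads and given DNA barcodes. Pooled with a tag-only sample, they were exposed to 200 nmole of a 16-mer random double-stranded DNA library (Tris/NaCl/DTT/glycerol buffer, room temperature, 30 min), washed, crosslinked with 0.1% formaldehyde, proximity-ligated using BsaI/T4 ligase for 1 h at 37 °C, PCR-amplified and read on an Illumina NextSeq500. Each hexamer's frequency of reads for a factor, divided by the matching frequency for the tag-only sample, gives the binding signal.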

The next experiment has as its target T2, ELK1 (Homo sapiens, UniProt P19419 1-428).
T2 sequence: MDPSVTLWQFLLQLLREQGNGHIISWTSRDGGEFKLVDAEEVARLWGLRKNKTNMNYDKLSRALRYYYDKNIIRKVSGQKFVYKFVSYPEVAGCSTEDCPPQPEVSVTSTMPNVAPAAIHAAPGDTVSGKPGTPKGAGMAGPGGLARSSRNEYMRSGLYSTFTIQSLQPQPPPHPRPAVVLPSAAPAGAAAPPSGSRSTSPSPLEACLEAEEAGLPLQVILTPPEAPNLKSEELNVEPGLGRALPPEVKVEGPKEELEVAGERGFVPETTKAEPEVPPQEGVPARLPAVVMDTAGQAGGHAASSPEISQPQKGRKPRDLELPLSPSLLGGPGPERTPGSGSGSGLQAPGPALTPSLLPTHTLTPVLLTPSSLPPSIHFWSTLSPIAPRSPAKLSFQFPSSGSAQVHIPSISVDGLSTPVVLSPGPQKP
The note with it: protein: recombinant; tags: N-terminal GST; dsDNA, one strand shown. In short, it runs like this:
as §1

Another experiment addresses T3, GABPA (Homo sapiens, UniProt Q06546 1-454).
T3 sequence: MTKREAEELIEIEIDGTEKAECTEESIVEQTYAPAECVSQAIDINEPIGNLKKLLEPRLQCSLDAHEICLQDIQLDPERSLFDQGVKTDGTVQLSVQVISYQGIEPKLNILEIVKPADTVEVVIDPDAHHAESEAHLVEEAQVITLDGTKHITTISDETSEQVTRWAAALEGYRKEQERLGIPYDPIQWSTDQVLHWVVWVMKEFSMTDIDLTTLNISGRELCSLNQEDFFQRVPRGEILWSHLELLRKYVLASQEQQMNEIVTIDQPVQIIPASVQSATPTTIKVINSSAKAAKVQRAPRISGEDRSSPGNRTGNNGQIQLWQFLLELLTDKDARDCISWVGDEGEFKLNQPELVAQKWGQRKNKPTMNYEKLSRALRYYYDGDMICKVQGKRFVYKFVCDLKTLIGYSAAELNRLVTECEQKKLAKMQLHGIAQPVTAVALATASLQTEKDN
The note with it: protein: recombinant; tags: N-terminal GST; dsDNA, one strand shown. In short, it runs like this: as §1

A further experiment deals with T4, ERG (Homo sapiens, UniProt P11308 1-479).
T4 sequence: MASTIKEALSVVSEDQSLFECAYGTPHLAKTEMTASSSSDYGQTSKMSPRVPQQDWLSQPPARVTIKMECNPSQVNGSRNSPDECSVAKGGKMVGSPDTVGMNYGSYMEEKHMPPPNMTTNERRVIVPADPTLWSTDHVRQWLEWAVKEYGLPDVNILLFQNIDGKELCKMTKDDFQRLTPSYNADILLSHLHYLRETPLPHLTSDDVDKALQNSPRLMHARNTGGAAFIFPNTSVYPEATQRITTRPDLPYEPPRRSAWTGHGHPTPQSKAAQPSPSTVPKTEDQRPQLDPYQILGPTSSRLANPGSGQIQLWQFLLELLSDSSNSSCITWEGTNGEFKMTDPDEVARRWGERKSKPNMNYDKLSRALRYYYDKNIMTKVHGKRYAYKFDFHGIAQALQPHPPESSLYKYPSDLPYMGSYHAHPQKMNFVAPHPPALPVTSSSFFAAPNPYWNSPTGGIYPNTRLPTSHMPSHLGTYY
The note with it: protein: recombinant; tags: N-terminal GST; dsDNA, one strand shown. The procedure, abridged: as §1

For the next experiment, the target named is ELF1 (Homo sapiens, UniProt P32519 1-619). The note with it: protein: recombinant; tags: N-terminal GST; dsDNA, one strand shown. The procedure, abridged: as §1
Another experiment has as its target T5, EHF (Homo sapiens, UniProt Q9NZC4 1-300).
T5 sequence: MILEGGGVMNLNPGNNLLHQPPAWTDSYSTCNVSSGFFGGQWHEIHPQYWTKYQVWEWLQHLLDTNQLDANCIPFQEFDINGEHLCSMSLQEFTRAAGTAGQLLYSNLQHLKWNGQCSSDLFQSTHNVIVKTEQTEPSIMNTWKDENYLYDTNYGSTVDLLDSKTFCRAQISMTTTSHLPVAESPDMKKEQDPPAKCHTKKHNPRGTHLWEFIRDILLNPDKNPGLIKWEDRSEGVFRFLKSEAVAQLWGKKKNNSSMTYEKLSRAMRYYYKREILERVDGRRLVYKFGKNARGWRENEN
To be noted: protein: recombinant; tags: N-terminal GST; dsDNA, one strand shown. The procedure, abridged:
as §1

The next experiment concerns the target SPI1 (Homo sapiens, UniProt P17947 1-270). To be noted: protein: recombinant; tags: N-terminal GST; dsDNA, one strand shown. In short, it runs like this:
as §1

Another experiment deals with SPIB (Homo sapiens, UniProt Q01892 1-262). To be noted: protein: recombinant; tags: N-terminal GST; dsDNA, one strand shown. In short, it runs like this:
as §1

In a further experiment the target is T6, ELK3 (Homo sapiens, UniProt P41970 1-407).
T6 sequence: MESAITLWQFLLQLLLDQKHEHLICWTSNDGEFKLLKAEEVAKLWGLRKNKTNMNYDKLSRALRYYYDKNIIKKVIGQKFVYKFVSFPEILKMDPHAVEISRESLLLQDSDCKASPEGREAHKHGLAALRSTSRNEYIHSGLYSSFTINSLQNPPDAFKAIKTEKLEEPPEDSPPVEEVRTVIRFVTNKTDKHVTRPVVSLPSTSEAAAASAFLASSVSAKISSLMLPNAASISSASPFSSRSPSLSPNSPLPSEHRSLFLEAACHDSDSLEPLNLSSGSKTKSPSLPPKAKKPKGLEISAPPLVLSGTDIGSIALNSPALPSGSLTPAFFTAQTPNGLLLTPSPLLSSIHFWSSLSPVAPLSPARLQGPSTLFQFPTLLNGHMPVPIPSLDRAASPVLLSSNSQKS
To be noted: protein: recombinant; tags: N-terminal GST; dsDNA, one strand shown. The procedure, abridged:
as §1

The next experiment has as its target T7, FEV (Homo sapiens, UniProt Q99581 1-238).
T7 sequence: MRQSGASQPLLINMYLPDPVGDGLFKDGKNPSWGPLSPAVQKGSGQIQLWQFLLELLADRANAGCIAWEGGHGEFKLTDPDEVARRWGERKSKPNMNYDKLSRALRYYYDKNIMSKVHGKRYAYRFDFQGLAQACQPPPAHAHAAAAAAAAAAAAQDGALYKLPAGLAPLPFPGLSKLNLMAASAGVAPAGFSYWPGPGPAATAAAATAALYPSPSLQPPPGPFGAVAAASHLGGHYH
The note with it: protein: recombinant; tags: N-terminal GST; dsDNA, one strand shown. In short, it runs like this:
as §1

The target in the next experiment is ETV5 (Homo sapiens, UniProt P41161 1-510). The note with it: protein: recombinant; tags: N-terminal GST; dsDNA, one strand shown. The procedure, abridged:
as §1

For the next experiment, the target named is HSF1 (Homo sapiens, UniProt Q00613 1-529). The note with it: protein: recombinant; tags: N-terminal GST; chain copies: 3; dsDNA, one strand shown. In short, it runs like this: as §1
The next experiment concerns the target T8, SPIC (Homo sapiens, UniProt Q8N5J4 1-248).
T8 sequence: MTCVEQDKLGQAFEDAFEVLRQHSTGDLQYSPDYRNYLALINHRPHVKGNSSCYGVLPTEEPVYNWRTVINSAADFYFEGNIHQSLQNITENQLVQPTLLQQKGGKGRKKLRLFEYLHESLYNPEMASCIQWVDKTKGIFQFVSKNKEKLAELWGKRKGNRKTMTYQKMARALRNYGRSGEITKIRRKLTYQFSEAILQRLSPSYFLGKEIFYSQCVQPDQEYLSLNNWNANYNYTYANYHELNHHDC
To be noted: protein: recombinant; tags: N-terminal GST; dsDNA, one strand shown. The procedure, abridged: as §1

Another experiment has as its target ELF4 (Homo sapiens, UniProt Q99607 1-663). To be noted: protein: recombinant; tags: N-terminal GST; dsDNA, one strand shown. In short, it runs like this:
as §1

The target of another experiment is T9, ELK4 (Homo sapiens, UniProt P28324-2 1-405).
T9 sequence: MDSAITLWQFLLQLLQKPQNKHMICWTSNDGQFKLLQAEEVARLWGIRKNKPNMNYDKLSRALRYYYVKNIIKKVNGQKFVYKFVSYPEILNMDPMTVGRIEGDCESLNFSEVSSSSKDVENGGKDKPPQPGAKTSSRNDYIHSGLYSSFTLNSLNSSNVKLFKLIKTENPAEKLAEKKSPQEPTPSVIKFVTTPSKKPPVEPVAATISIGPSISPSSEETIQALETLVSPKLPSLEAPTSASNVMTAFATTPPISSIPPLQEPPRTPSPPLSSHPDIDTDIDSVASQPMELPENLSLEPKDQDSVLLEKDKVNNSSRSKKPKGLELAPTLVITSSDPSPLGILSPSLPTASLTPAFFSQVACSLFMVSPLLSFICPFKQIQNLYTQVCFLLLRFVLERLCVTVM
To be noted: protein: recombinant; tags: N-terminal GST; dsDNA, one strand shown. The procedure, abridged:
as §1

In another experiment the target is T10, ETV2 (Homo sapiens, UniProt O00321 1-342).
T10 sequence: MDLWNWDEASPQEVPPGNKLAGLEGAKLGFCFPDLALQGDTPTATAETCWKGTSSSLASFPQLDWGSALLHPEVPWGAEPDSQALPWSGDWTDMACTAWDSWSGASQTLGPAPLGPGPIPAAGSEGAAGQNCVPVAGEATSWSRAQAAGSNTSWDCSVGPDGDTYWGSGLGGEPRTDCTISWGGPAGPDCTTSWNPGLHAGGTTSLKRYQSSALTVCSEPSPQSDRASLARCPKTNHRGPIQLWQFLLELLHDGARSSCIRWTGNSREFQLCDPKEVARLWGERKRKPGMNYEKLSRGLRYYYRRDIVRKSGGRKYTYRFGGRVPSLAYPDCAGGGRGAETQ
The note with it: protein: recombinant; tags: N-terminal GST; dsDNA, one strand shown. The procedure, abridged: as §1

In the next experiment the target is T11, ELF3 (Homo sapiens, UniProt P78545 1-371).
T11 sequence: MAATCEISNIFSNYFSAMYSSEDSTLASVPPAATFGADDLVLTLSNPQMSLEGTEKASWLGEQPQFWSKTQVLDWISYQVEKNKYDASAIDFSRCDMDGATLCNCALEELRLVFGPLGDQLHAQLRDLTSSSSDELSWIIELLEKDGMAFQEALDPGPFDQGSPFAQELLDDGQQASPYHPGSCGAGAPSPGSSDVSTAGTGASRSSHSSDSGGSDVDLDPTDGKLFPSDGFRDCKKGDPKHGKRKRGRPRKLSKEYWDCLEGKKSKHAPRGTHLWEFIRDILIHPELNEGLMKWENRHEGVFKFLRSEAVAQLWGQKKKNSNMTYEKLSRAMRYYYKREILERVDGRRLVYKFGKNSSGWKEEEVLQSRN
To be noted: protein: recombinant; tags: N-terminal GST; dsDNA, one strand shown. In short, it runs like this: as §1

A further experiment concerns the target CRX (Homo sapiens, UniProt O43186 1-299). The note with it: protein: recombinant; tags: N-terminal GST; dsDNA, one strand shown. In short, it runs like this: as §1
The next experiment deals with ETV1 (Homo sapiens, UniProt P50549 1-477). The note with it: protein: recombinant; tags: N-terminal GST; dsDNA, one strand shown. The procedure, abridged: as §1
ETV1, sequence (P50549 whole entry): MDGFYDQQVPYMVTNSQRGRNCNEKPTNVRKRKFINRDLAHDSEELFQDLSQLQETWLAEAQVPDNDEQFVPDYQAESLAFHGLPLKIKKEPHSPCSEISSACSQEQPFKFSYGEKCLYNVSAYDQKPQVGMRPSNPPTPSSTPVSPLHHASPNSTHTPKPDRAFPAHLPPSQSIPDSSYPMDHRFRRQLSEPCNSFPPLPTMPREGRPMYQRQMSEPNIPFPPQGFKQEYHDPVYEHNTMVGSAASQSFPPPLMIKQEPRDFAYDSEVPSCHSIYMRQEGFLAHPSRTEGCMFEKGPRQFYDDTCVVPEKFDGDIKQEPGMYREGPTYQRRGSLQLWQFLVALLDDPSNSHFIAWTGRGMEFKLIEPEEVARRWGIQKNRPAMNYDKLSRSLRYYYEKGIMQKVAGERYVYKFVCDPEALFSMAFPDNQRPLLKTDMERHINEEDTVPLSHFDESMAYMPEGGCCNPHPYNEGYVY

HSF1, sequence (Q00613 whole entry): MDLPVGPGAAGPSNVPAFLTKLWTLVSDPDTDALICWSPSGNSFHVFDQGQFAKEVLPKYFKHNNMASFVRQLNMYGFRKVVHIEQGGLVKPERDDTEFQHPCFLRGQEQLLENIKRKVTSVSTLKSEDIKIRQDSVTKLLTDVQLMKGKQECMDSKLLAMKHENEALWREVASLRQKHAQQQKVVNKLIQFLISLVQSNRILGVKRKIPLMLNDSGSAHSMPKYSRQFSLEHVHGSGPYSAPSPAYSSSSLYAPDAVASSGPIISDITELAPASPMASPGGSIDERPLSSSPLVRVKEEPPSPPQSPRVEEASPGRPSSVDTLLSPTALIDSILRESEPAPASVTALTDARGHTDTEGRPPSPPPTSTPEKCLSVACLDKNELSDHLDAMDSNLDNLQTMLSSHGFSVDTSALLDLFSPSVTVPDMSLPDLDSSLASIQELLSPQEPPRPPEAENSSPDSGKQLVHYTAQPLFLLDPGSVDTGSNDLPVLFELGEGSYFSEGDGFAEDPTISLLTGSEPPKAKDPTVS
ETV5, sequence (P41161 whole entry): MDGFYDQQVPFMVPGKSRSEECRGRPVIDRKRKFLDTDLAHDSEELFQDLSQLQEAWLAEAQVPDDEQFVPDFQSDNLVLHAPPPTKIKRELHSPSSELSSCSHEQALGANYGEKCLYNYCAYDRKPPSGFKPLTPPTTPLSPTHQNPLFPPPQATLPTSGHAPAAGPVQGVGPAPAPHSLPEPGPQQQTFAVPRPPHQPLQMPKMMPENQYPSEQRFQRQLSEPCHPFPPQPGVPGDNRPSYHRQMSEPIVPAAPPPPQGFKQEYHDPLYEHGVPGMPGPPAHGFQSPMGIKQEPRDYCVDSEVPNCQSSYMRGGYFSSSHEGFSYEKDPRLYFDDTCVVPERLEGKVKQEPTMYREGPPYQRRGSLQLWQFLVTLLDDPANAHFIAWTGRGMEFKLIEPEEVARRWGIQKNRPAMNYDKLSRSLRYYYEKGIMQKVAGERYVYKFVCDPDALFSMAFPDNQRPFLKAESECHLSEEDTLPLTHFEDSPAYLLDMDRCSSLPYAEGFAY
CRX, sequence (O43186 whole entry): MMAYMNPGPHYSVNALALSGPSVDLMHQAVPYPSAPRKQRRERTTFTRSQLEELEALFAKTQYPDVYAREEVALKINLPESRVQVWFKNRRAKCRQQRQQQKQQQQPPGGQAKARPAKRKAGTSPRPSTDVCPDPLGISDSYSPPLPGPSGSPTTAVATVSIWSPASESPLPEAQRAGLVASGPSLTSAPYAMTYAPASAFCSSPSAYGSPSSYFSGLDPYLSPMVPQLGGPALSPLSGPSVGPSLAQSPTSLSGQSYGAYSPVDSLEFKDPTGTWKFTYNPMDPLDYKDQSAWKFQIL
ELF1, sequence (P32519 whole entry): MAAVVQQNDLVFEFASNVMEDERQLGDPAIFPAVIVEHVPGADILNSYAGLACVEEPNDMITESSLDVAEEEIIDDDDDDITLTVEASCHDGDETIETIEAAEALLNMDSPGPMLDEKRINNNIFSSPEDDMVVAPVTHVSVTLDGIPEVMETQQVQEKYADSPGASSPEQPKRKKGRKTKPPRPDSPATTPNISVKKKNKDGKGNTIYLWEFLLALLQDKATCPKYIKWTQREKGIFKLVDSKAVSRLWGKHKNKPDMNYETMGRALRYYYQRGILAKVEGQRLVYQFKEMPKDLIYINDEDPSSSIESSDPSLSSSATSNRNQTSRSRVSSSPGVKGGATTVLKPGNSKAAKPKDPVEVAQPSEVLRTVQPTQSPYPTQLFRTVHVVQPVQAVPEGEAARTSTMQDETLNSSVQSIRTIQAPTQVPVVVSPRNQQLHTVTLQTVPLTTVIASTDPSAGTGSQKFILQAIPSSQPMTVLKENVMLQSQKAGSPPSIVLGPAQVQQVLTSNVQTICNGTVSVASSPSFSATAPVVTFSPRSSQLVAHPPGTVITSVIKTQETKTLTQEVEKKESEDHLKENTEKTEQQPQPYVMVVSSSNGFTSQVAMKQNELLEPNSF
SPIB, sequence (Q01892 whole entry): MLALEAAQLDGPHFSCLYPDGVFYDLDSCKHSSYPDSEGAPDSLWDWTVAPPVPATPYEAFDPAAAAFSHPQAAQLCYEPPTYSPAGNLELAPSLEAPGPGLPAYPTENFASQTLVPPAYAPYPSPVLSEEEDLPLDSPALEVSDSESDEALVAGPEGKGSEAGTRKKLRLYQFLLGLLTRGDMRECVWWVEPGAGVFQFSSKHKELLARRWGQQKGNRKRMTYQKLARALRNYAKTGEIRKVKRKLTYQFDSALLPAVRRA
ELF4, sequence (Q99607 whole entry): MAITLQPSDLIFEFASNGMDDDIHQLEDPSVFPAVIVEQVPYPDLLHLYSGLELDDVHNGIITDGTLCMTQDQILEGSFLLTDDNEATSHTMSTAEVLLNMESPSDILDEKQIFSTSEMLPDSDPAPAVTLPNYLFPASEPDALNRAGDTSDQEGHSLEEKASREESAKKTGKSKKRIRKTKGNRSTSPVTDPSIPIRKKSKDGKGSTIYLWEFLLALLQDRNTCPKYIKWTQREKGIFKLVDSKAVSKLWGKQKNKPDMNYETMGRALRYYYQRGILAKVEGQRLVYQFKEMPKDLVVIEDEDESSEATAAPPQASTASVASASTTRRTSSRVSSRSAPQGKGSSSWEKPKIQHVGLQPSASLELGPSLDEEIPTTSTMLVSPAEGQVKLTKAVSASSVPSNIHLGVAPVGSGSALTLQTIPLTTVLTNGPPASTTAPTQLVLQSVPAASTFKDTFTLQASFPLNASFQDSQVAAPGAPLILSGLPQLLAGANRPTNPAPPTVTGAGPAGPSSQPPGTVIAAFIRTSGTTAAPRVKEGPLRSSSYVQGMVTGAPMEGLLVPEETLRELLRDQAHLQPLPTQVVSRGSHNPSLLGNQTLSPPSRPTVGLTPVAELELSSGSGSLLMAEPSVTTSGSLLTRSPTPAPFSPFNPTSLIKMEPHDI

TTATTA: the binding signal in the experiment with FLI1 was 1.17 fold enrichment (6-mer frequency, TF over GST control); in the experiment with ELK1, 1.05 fold enrichment (6-mer frequency, TF over GST control); with GABPA, 1.04 fold enrichment (6-mer frequency, TF over GST control); with ERG, 1.1 fold enrichment (6-mer frequency, TF over GST control); with ELF1, 1.1 fold enrichment (6-mer frequency, TF over GST control); with EHF, 1.14 fold enrichment (6-mer frequency, TF over GST control). For the same sequence, the binding signal in the experiment with SPI1 was 1.1 fold enrichment (6-mer frequency, TF over GST control); with SPIB, 1.04 fold enrichment (6-mer frequency, TF over GST control); in the experiment with ELK3 it was 1.2 fold enrichment (6-mer frequency, TF over GST control); with FEV, 1.09 fold enrichment (6-mer frequency, TF over GST control); in the experiment with ETV5 it was 1.14 fold enrichment (6-mer frequency, TF over GST control); with HSF1 it was 1.75 fold enrichment (6-mer frequency, TF over GST control). For the same sequence, the binding signal with SPIC was 1.31 fold enrichment (6-mer frequency, TF over GST control); in the experiment with ELF4, 1.18 fold enrichment (6-mer frequency, TF over GST control); in the experiment with ELK4, 1.03 fold enrichment (6-mer frequency, TF over GST control); with ETV2, 1.2 fold enrichment (6-mer frequency, TF over GST control); in the experiment with ELF3 it was 1.09 fold enrichment (6-mer frequency, TF over GST control); in the experiment with CRX it was 2.49 fold enrichment (6-mer frequency, TF over GST control). The binding signal with ETV1 was 1.11 fold enrichment (6-mer frequency, TF over GST control).
